The values below come from PubChem BioAssay AID493169 (National Center for Advancing Translational Sciences (NCATS), 2011).

Records with an inconclusive call do not appear. A call without a number means that no potency is given here. Activity calls are given as the source filed them. Calls follow the shape of the dose curve; as a rule, active = well fitted inhibition curve with a large enough effect; inconclusive = small, poorly fitted or top-dose-only effect; inactive = flat fitted curve, though single readings scatter.
Potency is read from the fitted curve at half-maximal effect.

The nature of the assay: CHOP2 Reporter Counterscreen Assay for Inhibitors of Ubiquitin-specific Protease USP2a.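 Also: activated enterokinase alone at 50 pM in a cell-free format rather than USP2a or CHOP2; nearly all actives have a fitted effect of over 55% in size.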 Conditions: purified enterokinase, fluorogenic substrate, 485/531 nm; series mostly up to 38.3 µM. In short, it runs like this: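 Cell-free counterscreen with pre-activated enterokinase alone (50 pM final) in 20mM Tris-HCl pH 8.0, 2mM CaCl2, 2mM beta-mercaptoethanol, 0.05% CHAPS; compound preincubation 30 min RT, reporter substrate 25nM final, fluorescence read after 10 min (Ex 485/Em 531).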
For orientation: Counterscreens check selectivity or assay interference.
Turning to `O=C1c2ccccc2C(=O)N1CCC1=CCCCC1`, the Potency entry was “inactive”. With `CCOc1ccccc1C(=O)Nc1nnc(C(C)C)s1`, the Potency result is “inactive”. On to `COc1ccc(C(=O)CSc2nnc(-c3ccco3)c(-c3ccco3)n2)cc1`, for which the Potency is 6.31 µM (active).

In the case of `Cc1ccc(SCC(=O)NCC(C)C)cc1`, the Potency entry was “inactive”. For the molecule `O=C1CS/C(=C/C(=O)c2ccccc2)N1`, the Potency result is “inactive”.

Take `CC(C)CC(=O)NC(=S)Nc1nc(-c2ccc(Cl)cc2)cs1`: the Potency result is “inactive”. Turning to `CCOc1ccccc1N(CC(=O)NC(C)(C)C)C(=O)c1ccc(CN2CCOCC2)o1`, the Potency result was “inactive”. Turning to `Nc1c(C(=O)Nc2ccc3c(c2)OCCO3)nnn1CCc1ccccc1`, the Potency entry is “inactive”. For `CCOC(=O)C(C)Sc1nnc(Cn2c(=O)sc3ccccc32)n1-c1ccccc1` (stereo not drawn) the value was “inactive”; for `N=C1/C(=C\c2ccc(-c3cccc(Cl)c3)o2)C(=O)N=C2SC=C(c3ccccc3)N12`, “inactive”; for `NC(=O)C[C@@H]1N[C@]2(C(=O)Nc3ccccc32)[C@@H]2C(=O)N(c3cc(C(F)(F)F)ccc3Cl)C(=O)[C@H]12`, “inactive”. As for `O=C(/C=C1\NC2(CCCC2)Cc2ccccc21)C(=O)N/N=C/c1ccc(O)c(O)c1`, the Potency was 4.47 µM (active). In the case of `COc1cccc(N2C(=O)C3CCCN3C2c2ccc(N(C)C)cc2)c1` (stereo not drawn), the Potency entry is “inactive”. Take `CC(C)(C)c1cc(Br)ccc1OCC(=O)Nc1ncn[nH]1`: the Potency entry is “inactive”. In the case of `Cn1c(=O)c2c(nc(CN3CCN(C(=O)c4ccco4)CC3)n2CCCc2ccccc2)n(C)c1=O` it was “inactive”; in that of `CC1(C)CC(=O)C2=C(C1)N(Cc1ccco1)C(=O)NC2(C(F)(F)F)C(F)(F)F`, “inactive”; in that of `O=C(CCc1nc(-c2ccccc2F)no1)NC1CCCCCC1`, “inactive”. For `COC(=O)c1ccc(CSc2ncnc3ccccc23)o1` the value was “inactive”; for `O=C(Nc1ccncc1)c1ccc(S(=O)(=O)Nc2ccccc2)cc1`, 3.55 µM (active); for `O=C(Nc1ccc2c(c1)OCO2)NC1(C(F)(F)F)Oc2ccccc2O1`, “inactive”. Regarding `CN(C)c1ccc(-c2ccccc2)nn1`, the Potency result was “inactive”. Take `O=C(Nc1cccc(Cl)c1)Nc1nnc(CC2=CCCCC2)s1`: the Potency entry is “inactive”.

Consider `Cc1ccc(Nc2nc(N)nc(CN3CCN(C(=O)c4ccco4)CC3)n2)cc1Cl`, for which the Potency entry is “inactive”.
